Source: PubChem (Broad Institute)
In the library only some 2.3% were active in any assay of this set; here they are far more common.
Rtt109 HAT inh: inhibitors of C. albicans Rtt109/Vps75 HAT, primary screen, biochemical, ThioGlo CoA-SH fluorescence, plate reader | hit rate 0.16% among 330,000 | purified Rtt109/Vps75, 4 h | inhibition, % at 34.9 µM | AID 540336, 2011 | Histone acetyltransferase RTT109 (Candida albicans (strain SC5314 / ATCC MYA-2876)), …;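 active = inhibition of at least 50% in every replicate; inconclusive = best replicate reaches 50% inhibition but some replicates fall short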
Target sequence (Q5AAJ8 whole entry, looked up): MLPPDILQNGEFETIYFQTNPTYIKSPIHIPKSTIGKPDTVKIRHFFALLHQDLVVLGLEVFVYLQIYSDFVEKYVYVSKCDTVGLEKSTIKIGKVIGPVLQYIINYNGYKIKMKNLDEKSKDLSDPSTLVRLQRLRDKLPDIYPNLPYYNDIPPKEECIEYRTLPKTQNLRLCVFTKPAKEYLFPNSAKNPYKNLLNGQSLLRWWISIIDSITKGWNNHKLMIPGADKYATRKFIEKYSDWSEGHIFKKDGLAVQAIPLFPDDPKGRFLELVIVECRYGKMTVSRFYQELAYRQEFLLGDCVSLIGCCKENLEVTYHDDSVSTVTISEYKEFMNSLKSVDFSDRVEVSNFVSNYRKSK
DENV2 CPE: inhibitors of DENV2 cytopathic effect, primary screen, cell-based, plate reader, single concentration | DENV2-infected cells, cytopathic effect rescue | CPE inhibition, % at 9.99 µM | hit rate 1.7% among 350,000 | AID 651640, 2012; in the data active = CPE inhibition above about 20%, passing the limit was not always enough; inconclusive = no clear call, values can overlap the other calls; tested in BHK-21 cells;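 also: 0% = median of neutral control wells and 100% = median of positive control wells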
ERp5 inh: inhibitors of ERp5-driven insulin aggregation, primary screen, biochemical, turbidity, absorbance 650 nm, single point; Protein disulfide-isomerase A6 (Homo sapiens), Q15084; 90 min; inhibition, % at 9.99 µM; hit rate 0.05% among 350,000; AID 651711, 2012;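 active = mean replicate inhibition above about 25%, with every replicate also reaching it, limit read from the data, passing the limit was not always enough; inconclusive = only one of those two criteria met; inactive = neither criterion met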
PDI turbidity: inhibitors of human PDI, primary screen, biochemical, turbidity, single point, plate reader. Protein disulfide-isomerase (Homo sapiens), P07237. PDI insulin aggregation turbidity, A650, 90 min. inhibition, % at 10 µM. hit rate 0.052% among 350,000. AID 588391, 2011;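 active = mean inhibition across replicates of 30% or more, whatever share of single replicates reach that level; inconclusive = mean inhibition below 30% while every single replicate reaches 30%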
SIRT5 inh: SIRT5 desuccinylase inhibitors, primary screen, biochemical, fluorescence imaging, single point, set 5; Purified SirT5, succinyl-peptide AMC, trypsin-coupled fluorescence; inhibition, % at 15 µM; hit rate 1.1% among 330,000; AID 652115, 2013; in the data active = inhibition above about 15%; inconclusive = no clear call, values can overlap the other calls
Numbers without * were called inactive; ? = inconclusive; nt = no result shown; ! = not confirmed by another sample.

SMILES	Rtt109 HAT inh	DENV2 CPE	ERp5 inh	PDI turbidity	SIRT5 inh
COCC(=O)Nc1ccc2c(c1)C(=O)N(C)C[C@H](OC)[C@H](C)CN(Cc1ccccc1F)[C@H](C)CO2	nt	2	7	nt	3
COc1ccc2c(=O)cc(-c3ccncc3)oc2c1OC	22	33*	-7	3	nt
CO[C@@H]1CN(C)C(=O)c2ccc(NC(C)=O)cc2OC[C@@H](C)N(Cc2cc(-c3ccccc3)on2)C[C@H]1C	nt	-4	1	nt	-4
C/C=C/c1ccc2c(c1)O[C@H](CN(C)Cc1ccc(F)cc1)[C@@H](C)CN([C@@H](C)CO)S2(=O)=O	nt	-2	4	nt	11
Cc1ccc(S(=O)(=O)Nc2ccc3c(c2)CC(=O)N([C@@H](C)CO)C[C@@H](C)[C@@H](CN(C)Cc2ccc(Oc4ccccc4)cc2)O3)cc1	nt	9	2	nt	18*
C[C@@H]1CN([C@H](C)CO)C(=O)c2cccc(N(C)C)c2O[C@H]1CN(C)C(=O)NC1CCCCC1	nt	-7	6	nt	-4
CCC(=O)N(C)C[C@@H]1Oc2ncc(-c3ccc(F)cc3)cc2C(=O)N([C@@H](C)CO)C[C@H]1C	nt	-7	11	nt	0
Cc1ccc(S(=O)(=O)N(C)C[C@H]2Oc3c(NS(=O)(=O)c4ccccc4)cccc3C(=O)N([C@H](C)CO)C[C@@H]2C)cc1	nt	2	-15	nt	-6
CC(C)(C)OC(=O)N1CCCC(C(=O)Nc2cccc(C(=O)NCCCCc3ccccc3)c2)C1 (configuration not stated)	3	-1	3	17	17*
O=C(c1cccnc1)N1CC2(C1)[C@@H](c1ccccc1)[C@@H](CO)N2C(=O)CC1CC1	nt	30*	-5	nt	-2
O=C1c2oc3ccc(F)cc3c(=O)c2C(c2cccc(O)c2)N1CCCN1CCOCC1 (configuration not stated)	15	-1	3	nt	nt
CCCC(=O)N1CC2(C1)CN(C(=O)C1CCCCC1)[C@@H](CO)c1[nH]c3cc(OC)ccc3c12	nt	22*	-4	nt	2
C[C@@H]1CN([C@H](C)CO)C(=O)Cc2cc(NC(=O)Nc3ccc(C(F)(F)F)cc3)ccc2O[C@H]1CN(C)S(C)(=O)=O	nt	-3	3	nt	3
COc1cccc(C#Cc2ccc3c(c2)[C@H]2[C@H](CCN2S(=O)(=O)c2cccc(OC)c2)[C@H](CO)N3)c1	nt	38*	-7	nt	8
O=C(CN1CCCC1)Nc1cc(C(F)(F)F)ccc1Cl	-5	nt	5	-9	-5
COc1ccc2c3c(n(C)c2c1)[C@H](CO)N(S(C)(=O)=O)CC31CCN(CC2CCCC2)CC1	nt	-9	60*	nt	0
CCNC(=O)C[C@H]1CC[C@H](NS(=O)(=O)c2ccc(F)cc2)[C@@H](CO)O1	nt	0	1	nt	1
O=C(C[C@@H]1C[C@H]2c3cc(NS(=O)(=O)c4ccccc4)ccc3O[C@H]2[C@H](CO)O1)NC1CCCCC1	nt	-1	35*	nt	1
C[C@H]1CN([C@@H](C)CO)C(=O)CCCn2nncc2CO[C@@H]1CN(C)C(=O)Nc1ccc(C(F)(F)F)cc1	nt	?	3	nt	0
CCC(=O)N1[C@@H](CO)[C@@H](c2ccccc2)C12CN(C(=O)Nc1cccc(OC)c1)C2	nt	-9	-6	nt	6
CCCC(=O)N1CCC2(CC1)CN(C(=O)Nc1c(C)noc1C)[C@@H](CO)c1c2c2ccc(OC)cc2n1C	nt	?	1	nt	-4
CO[C@@H]1CN(C)C(=O)c2ccc(NC(=O)C3CCCC3)cc2OC[C@H](C)N(CC2CC2)C[C@H]1C	nt	-2	2	nt	4
CCn1c(N2CCN(S(=O)(=O)CC)CC2)nc2ccccc21	2	0	-18	5	2
C[C@@H]1CN([C@H](C)CO)C(=O)c2cc(-c3ccccc3)cnc2O[C@@H]1CN(C)C(=O)c1cccnc1	nt	9	-3	nt	16*
CCCNC(=O)N1[C@H](CO)[C@@H](c2ccccc2)[C@H]1CNC(=O)c1ccc(F)cc1	nt	36	nt	nt	nt
SMILES	Rtt109 HAT inh	DENV2 CPE	ERp5 inh	PDI turbidity	SIRT5 inh
COc1ccc(CCNC2CC(=O)N(C3CCCCC3)C2=O)cc1OC (configuration not stated)	0	26*	-3	-1	-2
C[C@@H]1CCCCO[C@H](CN(C)S(=O)(=O)c2ccccc2)[C@@H](C)CN([C@@H](C)CO)C(=O)c2cc(NC(=O)c3ccncc3)ccc2O1	nt	83*	0	nt	2
CN(C)C(=O)c1ccc(-c2ccc3c(c2)[C@H]2[C@H](CCN2C(=O)C2CCOCC2)[C@@H](CO)N3C)cc1	nt	nt	nt	nt	17*
C[C@@H]1CCCCO[C@H](CN(C)C(=O)C2CCCCC2)[C@@H](C)CN([C@@H](C)CO)C(=O)c2cc(NC(=O)Nc3cccc4ccccc34)ccc2O1	nt	26*	9	nt	1
CNC[C@@H]1Oc2ccc(NC(=O)Nc3ccc(OC)cc3)cc2CC(=O)N([C@@H](C)CO)C[C@H]1C	nt	3	3	nt	4
CCN1CCN(Cc2ccc(NC(=O)c3ccc(C)c(NC(=O)N4CCNC4=O)c3)cc2C(F)(F)F)CC1	5	120*!	-7	13	-9
C[C@H](CO)N1C[C@H](C)[C@@H](CN(C)Cc2ccc3c(c2)OCO3)Oc2ccc(NS(=O)(=O)c3cn(C)cn3)cc2CC1=O	nt	45*	nt	nt	nt
COc1ccc2c3c([nH]c2c1)[C@@H](CO)N(Cc1cccc(Cl)c1)CC31CCN(C(C)=O)CC1	nt	30*	nt	nt	nt
CCCC(=O)N1CCC2(CC1)CN(C(=O)C1CCCC1)[C@@H](CO)c1[nH]c3cc(OC)ccc3c12	nt	-10	-6	nt	0
COc1ccc(CN(C)C[C@@H]2Oc3ccc(NC(=O)Nc4c(C)noc4C)cc3CC(=O)N([C@H](C)CO)C[C@@H]2C)cc1	nt	41*	-3	nt	0
C[C@@H]1CN([C@@H](C)CO)C(=O)c2ccccc2-c2ccccc2CO[C@H]1CN(C)C(=O)c1cc(Cl)cc(Cl)c1	nt	-6	1	nt	3
CC(=O)N1[C@H](CO)[C@H](c2ccc(-c3ccccc3)cc2)[C@@H]1CNC(=O)C1CC1	nt	-4	nt	nt	nt
Cc1ccc(S(=O)(=O)N2CCN(C(=O)CCc3nc4ccccc4c(=O)[nH]3)CC2)c(C)c1	-6	?	26*	-4	-1
COc1ccc(COCC23N=C4SCC(=O)N4[C@H](c4ccccc4O2)[C@H]3CO)cc1	nt	26*	2	nt	-1
C[C@@H]1CN([C@@H](C)CO)C(=O)c2cc(-c3cccnc3)cnc2O[C@H]1CN(C)C(=O)C1CCOCC1	nt	6	-5	nt	0
